These results are taken from PubChem BioAssay AID485364 (National Center for Advancing Translational Sciences (NCATS), 2010).

Out of some 360,000 compounds screened, about 11,000 (3.1%) were called active. Roughly 4% stayed inconclusive and do not appear here. The call rests on the fitted dose curve; in most records, active means well fitted inhibition curve with a large enough effect; inconclusive means small, poorly fitted or top-dose-only effect; inactive means no such curve, though single readings can be large or run the other way. The entries come from a sample that favours actives as a whole. Entries that show only a call come without a potency.
Potency means the concentration at half of the fitted maximal effect.

The target in the test is Schistosoma mansoni thioredoxin glutathione reductase (TGR) (UniProt Q962Y6). The test is described as follows: qHTS Assay for the Inhibitors of Schistosoma Mansoni Peroxiredoxins. Further: nearly all actives have a fitted effect of over 60% in size. Particulars: purified TGR, DTNB reduction, TNB absorbance 405 nm; series mostly up to 114 µM. An excerpt: Schistosomiasis is a major neglected tropical disease that currently affects over 200 million. It is caused by different species of flatworms, such as Schistosoma mansoni. Over the last century, drugs to treat the disease have evolved from potassium antimonyl tartrate, artemisinin, oxamniquine, to praziquantel, with praziquantel remaining the universally-used single drug of choice over the past three decades. However, transmission rates have changed little with praziquantel, and there is evidence for the development of drug resistant parasites. Because there is currently no suitable alternative therapy available, there is an urgent need to identify new targets and drugs for schistosomiasis treatment. Thioredoxin glutathione reductase (TGR), one uniquely positioned S. mansoni enzyme, has been identified as a major component of the worms' distinct and compressed antioxidant "firewall". TGR is a multifunctional enzyme that catalyzes the interconversion between reduced and oxidized forms of both glutathione (GSH) and thioredoxins, thus making it an attractive new antiparasitic target. Recently, a quantitative high-throughput screen of the NIH Molecular Libraries Small Molecule Repository (MLSMR, ~71K at the time of the screen in 2007) was performed using an assay that targeted both TGR and peroxiredoxin2 (Prx2, an H2O2-reducing enzymatic component of the S. mansoni redox "firewall") by following the decrease of NADPH fluorescence. […] Additional mechanistic link between exogenous NO donation and parasitic injury for the oxadiazole-2-oxide class of compounds was also expanded and better defined. Although the screen addressed both TGR and Prx2, the assay required post-screen target deconvolution for further characterization of the actives. In addition, the fluorescence assay was also subject to fluorescence interference from compound library members. We have developed a 1536-well-based kinetic HTS assay to address TGR alone. The assay followed the reduction of 5, 5'-dithiobis (2-nitrobenzoic acid) (DTNB) (Ellman's reagent) by NADPH and measured the increase in absorbance at 412 nm of the reaction product, TNB. […] This assay format can be used to screen the current MLSMR collection (with >300K compounds available) to find novel TGR inhibitors. Furoxan is a good choice to serve as a positive control in the primary HTS assay.
Three microliters of reagents (100 uM NADPH and 20 nM TGR or 100 uM NADPH as no-enzyme control) were dispensed into 1,536-well black clear-bottomed plates. Compounds (23 nL) were transferred via Kalypsys pin tool equipped with 1536-pin array (10 nL slotted pins, V&P Scientific, San Diego, CA). The plates were then be incubated for 15 min at room temperature, and 1 uL aliquot of 500 uM NADPH were added, immediately followed by a 1 uL aliquot of 15 mM DTNB to start the reaction. The plate was transferred to a ViewLux high-throughput CCD imager (Perkin-Elmer, Wellesley, MA) where kinetic measurements of the TNB absorbance were acquired using a 405 excitation filter. Throughout the screen, reagent bottles and all liquid lines were made light-tight to minimize reagent degradation. All screening operations were performed on a fully integrated robotic system (Kalypsys, San Diego, CA) containing one RX-130 and two RX-90 anthropomorphic robotic arms (Staubli, Duncan, SC). Library plates were screened starting from the lowest and proceeding to the highest concentration, and a "double-dipping" step of the highest concentration was required to access higher concentrations of compounds. Vehicle-only plates, with DMSO being pin-transferred to the entire column 5-48 compound area, were inserted uniformly at the beginning and the end of each library in order to monitor for and record any shifts in the background, which can be affected by reagent dispensers or loss in enzyme activity overtime. […]
(In qHTS, concentration-response curves come from the screen itself.)
For `COc1ccc(N2CCN(C(c3cc4ccc(C)cc4[nH]c3=O)c3nnnn3C3CCCC3)CC2)cc1` (stereo not given), the Potency result is “inactive”.
The value for `Cc1cc([N+](=O)[O-])c(-c2ccc(/C=N/n3cnnc3)o2)cc1Cl` was 50.1 µM (active); that for `COc1ccc(CN2CCCC(N3CCc4ccccc4C3)C2)c(O)c1` (stereo not given) was “inactive”; that for `COc1cc(OC)c(NC(=O)N2CC3CCCN3c3ccccc32)cc1Cl` (stereo not given) was “inactive”.
Regarding `Cc1ccc(OCc2nnc(SC3CCc4ccccc4C3=O)n2C)cc1` (stereo not given), the Potency was 17.8 µM (active).
The value for `Cc1ccc(-n2nc(CO)c(C(=O)NCCc3ccccc3)n2)cc1` was “inactive”.
Then `CCOC(=O)c1ccccc1NC(=O)CCc1c(C)nc2c(c1C)c(=O)n(C)c(=O)n2C`, with “inactive”; and `CC(CN1CCOCC1)c1ccccc1` (stereo not given), with “inactive”; and `COC(=O)c1ccccc1NC(=O)c1ccc2c(=O)n3c(nc2c1)CCCCC3`, with “inactive”.
Take `COc1ccc(C(=O)NCc2nnc(SCCOc3ccccc3)n2C)cc1`: the Potency entry was “inactive”.
Then `CC(C)c1ccc(NC(=O)C2CCN(c3nc(-c4ccc(C(C)C)cc4)no3)CC2)cc1`, with “inactive”.
The value for `COc1ccc(CC(=O)Nc2nc3n(n2)C(c2ccccc2)CC(=O)N3)cc1OC` (stereo not given) was “inactive”; that for `COc1ccc(S(=O)(=O)c2c(Nc3ccc(C)cc3)sc(C(=O)c3ccc(C)cc3)c2N)cc1` was “inactive”.
The value for `Cc1cc(C)c2c(n1)nn1c(-n3ccnc3)cc(C)nc21` was 35.5 µM (active); that for `COc1cc(C2C(C(=O)c3ccco3)=C(O)C(=O)N2c2cc(C)on2)ccc1OCc1ccccc1` (stereo not given) was “inactive”.
Consider `CC(=O)Nc1ccc(S(=O)(=O)NCCc2ccccc2)cc1`, for which the Potency result was “inactive”.
Consider `CCOc1ccc(NC(=O)c2cc(S(=O)(=O)N3CCCC3)c[nH]2)cc1`, for which the Potency entry is “inactive”.
`COC(=O)c1ccccc1NC(=S)NC(=O)c1ccccc1F`: the Potency is 22.4 µM (active).
As for `Cc1nnc(SCC2=C(C(=O)O)N3C(=O)C(NC(=O)Cn4nc(C)c(Cl)c4C)C3SC2)s1` (stereo not given), the Potency is 10 µM (active).
Then `O=C(COc1ccc(Cl)cc1)Nc1ccc(-c2nc3cc(Cl)ccc3o2)c(O)c1`, with “inactive”; and `CN(C)S(=O)(=O)c1cccc(NC(=O)COC(=O)/C=C/c2cccs2)c1`, with “inactive”; and `CCOc1ccccc1NC(=O)Cn1c2ncccc2c(=O)n1-c1ccc(C)c(C)c1`, with “inactive”.
For `Cc1ccc(-c2nc(CS(=O)CC(=O)N3CCN(c4ncccn4)CC3)c(C)o2)cc1` (stereo not given), the Potency is 7.08 µM (active).
Then `COc1ccc(-n2c(SCC(=O)NCc3cccs3)nnc2-c2ccoc2C)cc1`, with 39.8 µM (active); and `CCO[C@H]1OC(C(=O)O)=C[C@@H](C2CCCCC2)[C@@H]1CCCO`, with “inactive”.
Turning to `CCN(CC)c1nn2c(=O)c(C(=O)NCCc3ccccc3)cnc2s1`, the Potency entry was “inactive”.
Then `Cc1ccc2nc(CN3CCN(S(=O)(=O)c4ccc(C)c(C)c4)CC3)oc2c1`, with “inactive”; and `COC(=O)c1c(C)[nH]c(C(=O)/C=C/c2ccc(Cl)cc2)c1C`, with “inactive”.
The value for `N#Cc1nc(/C=C/c2ccc(F)cc2)oc1NCc1ccc(F)cc1` was “inactive”; that for `O=C(CC1Oc2ccccc2NC1=O)NCc1ccc(F)cc1` (stereo not given) was “inactive”.
For the compound `CCCCn1c(=N)c(S(=O)(=O)c2ccccc2)cc2c(=O)n3cccc(C)c3nc21`, the Potency result was “inactive”.
The value for `COC(=O)CN(c1cccc(C(C)=O)c1)S(C)(=O)=O` was 50.1 µM (active).
As to `COc1ccc(C)cc1N(C)C(=O)c1c(C)oc2ncnc(N3CCOCC3)c12`, the Potency result was “inactive”.
In the case of `O=C(NCc1ccc2c(c1)CCN2C(=O)c1ccccc1)c1ccccc1`, the Potency result is “inactive”.
For `O=C(O)c1ccc(Nc2nc(-c3ccccc3)c3cc(Br)ccc3n2)cc1`, the Potency entry was “inactive”.
Then `CC(=O)Oc1cc2c(C(=O)NCCN3CCOCC3)c(C)oc2c2ccccc12`, with 25.1 µM (active).
As to `CC(C)(C)c1ccc(S(=O)(=O)Nc2ccc(O)c(Sc3nc4ccccc4s3)c2)cc1`, the Potency result was “inactive”.
For `COc1ccc(NC(=O)CSc2nc3ccccc3n2CC(=O)N2CCCCC2C)cc1` (stereo not given), the Potency result was “inactive”.
For `Cc1cccc(-n2c(O)c(C=Nc3ccccc3N)c(=O)[nH]c2=O)c1`, the Potency result is “inactive”.
Then `COc1ccc(C2CC(=O)N(Cc3ccccc3C)c3c2c(C)nn3-c2nc(C)cc(C)n2)c(OC)c1` (stereo not given), with “inactive”; and `Cc1ccc2nc(SCC(=O)Nc3cccc4ccccc34)nc(=O)n2c1`, with “inactive”; and `O=C(CSC1CC(=O)N(CCc2ccccc2)C1=O)Nc1ccc(Cl)cc1` (stereo not given), with “inactive”.
Then `Cc1cccc(NC(=O)C2CCCN2S(=O)(=O)c2cccc3nsnc23)c1C` (stereo not given), with “inactive”; and `COc1ccc(N(C)C(=O)CCS(=O)(=O)c2cccc3nsnc23)cc1`, with “inactive”; and `CCC(=O)N1CCc2cc(S(=O)(=O)NC(Cc3ccccc3)C(=O)NCc3ccc(C)cc3)ccc21` (stereo not given), with “inactive”.
Then `O=C(NCc1ccco1)c1ccc(Cn2c(=O)c3sccc3n(Cc3ccc(F)cc3)c2=O)cc1`, with “inactive”; and `CCc1cccc(C)c1NC(=O)COC(=O)CNC(=O)c1cccs1`, with “inactive”; and `CCOc1ccc(CNC(=O)C2CCC(=O)N2C2CCCC2)cc1OC` (stereo not given), with “inactive”.
With `Cc1cc(=O)n(CC(=O)Nc2cccc([N+](=O)[O-])c2)c(-n2nc(C)cc2C)n1`, the Potency result was “inactive”.
Consider `Cc1ccc(O)c(NC(=O)c2cc(-c3ccc(F)cc3)no2)c1`, for which the Potency result is “inactive”.
